PubChem BioAssay AID2384 (Southern Research Specialized Biocontainment Screening …, 2010)
Screen size: about 2,300 compounds; about 1,100 (48%) were called active. The rule behind the calls is not given here. The set was probably picked from earlier hits. The list shows a part of the results. Where a call stands in place of a potency, no number is given. Potency and affinity values are given separately.

assay: S. typhi counter-screen signal inhibition – fluorescence, 4 h, counter-screen for PhoP regulon inhibitor project, dose response (AID 2384); conditions: S. typhi GFP reporter counter-screen; series mostly up to 150 µM

| Compound | inhibition |
| --- | --- |
| CCOc1ccc(Cl)cc1/C=N/O | inactive |
| COc1ccccc1/C=C/C(=O)Nc1cccc(C(C)=O)c1 | inactive |
| COc1ccc2c(c1)CC1(CN2C)C(=O)NC(=O)N(CCc2ccccc2)C1=O (stereo not drawn) | inactive |
| CCOC(=O)c1nc2cc3n(c(CC(C)C)c-2c1C)CC(C)=C3C | inactive |
| CCOC(=O)c1ccc(N2Cc3ccccc3C2=NC(=O)c2cccc([N+](=O)[O-])c2)cc1 | inactive |
| CCOc1ccc(N2CC(C(=O)OCC(=O)NCc3ccccc3)CC2=O)cc1 (stereo not drawn) | inactive |
| COc1ccc2nc(NC(=O)C3CC(=O)N(c4ccccc4)C3)sc2c1 (stereo not drawn) | inactive |
| CC(C)Oc1ccc(N2CC(C(=O)Nc3ccccc3F)CC2=O)cc1 (stereo not drawn) | inactive |
| COc1ccc(Nc2c3c(nc4ccc(C)cc24)CCC3)cc1 | inactive |
| COc1cccc(-c2ccc(SCc3ccccn3)nn2)c1 | inactive |
| COc1ccccc1-c1nc(C(F)(F)F)c(OC)o1 | inactive |
| Cc1cc(C)cc(NC(=O)CSc2nnc(CNC(=O)c3cccs3)o2)c1 | inactive |
| Cc1ccc(CSc2nc3c(c(=O)[nH]2)CCC3)cc1 | inactive |
| COc1cc(CNCCCN2CCOCC2)c(Br)cc1OCC(=O)Nc1ccccc1C | inactive |
| Cc1ccc(C)c(OCC(=O)Nc2cccc(C(=O)O)c2)c1C | inactive |
| Fc1cccc(Cl)c1CSc1ccc(-c2ccco2)nn1 | inactive |
| Cc1cccc(CSCCNC(=O)COc2ccc(Cl)cc2)c1 | inactive |
| CCC(Oc1ccccc1)C(=O)Nc1nnc(S(=O)(=O)N2CCCCC2)s1 (stereo not drawn) | inactive |
| ON=C1/C(=N\O)CC2(C/C1=N/O)OCCO2 | inactive |
| O=C(NCCOc1ccccc1)c1ncn[nH]1 | inactive |

| Compound | inhibition |
| --- | --- |
| CC(C)(C)c1ccc(OCCNC(=S)Nc2ccccc2)cc1 | inactive |
| O=C(O)COc1ccccc1/C=N/NC(=O)c1cccc(S(=O)(=O)N2CCOCC2)c1 | inactive |
| O=C(N/N=C/c1cccnc1)c1ccc([N+](=O)[O-])cc1Cl | inactive |
| Cc1noc(C)c1S(=O)(=O)N1CCC(Cc2ccccc2)CC1 | inactive |
| O=C(N/N=C/c1ccco1)c1cccc(NC(=O)c2cccc(Cl)c2)c1 | inactive |
| Cc1cccc(C(=O)NCCC(=O)Nc2ccc(F)c([N+](=O)[O-])c2)c1 | inactive |
| O=[N+]([O-])c1ccc2oc(C3CCCCC3)nc2c1 | inactive |
| CC(C)=CCN1CCN(Cc2nc(-c3ccccc3)cs2)CC1CCO (stereo not drawn) | inactive |
| CCO[C@H]1OC(C(=O)O)=C[C@@H](c2ccccc2)[C@@H]1CCCO | inactive |
| Cc1cccc2cc(C(c3nnnn3Cc3ccccc3)N3CCN(C)CC3)c(=O)[nH]c12 (stereo not drawn) | inactive |
| O=C(NC1=NCCS1)c1cccc2ccccc12 | inactive |
| O=C1CCCC2=C1C(c1ccncc1)Nc1ccccc1N2 (stereo not drawn) | inactive |
| CCn1nnnc1NCc1cccc(Cl)c1 | inactive |
| Clc1ccc(Nc2nc(C3CC3)cs2)cc1 | inactive |
| CCN(CC(=O)Nc1ccc(C(=O)OC)cc1)C1CCCCC1 | inactive |
| CC(c1ccccc1)(c1ccccc1)c1ccncc1 | inactive |
| COc1ccc(C2C(C(=O)NCc3cccnc3)c3ccccc3C(=O)N2C)cc1OC (stereo not drawn) | inactive |
| C1=Nc2ccccc2CN1c1ccccc1 | inactive |
| CCC(Sc1nc2ccncc2[nH]1)C(=O)Nc1ccc(C)c(Cl)c1 (stereo not drawn) | inactive |
| Cc1cc(C(=O)Nc2cccnc2)on1 | inactive |

| Compound | inhibition |
| --- | --- |
| CCCCNC(=O)CCC(=O)Nc1ccc2nc(N3CCC(C)CC3)cc(C)c2c1 | inactive |
| Cc1cc(N2CCN(C3CCCCC3)CC2)nc2cccc(O)c12 | inactive |
| COc1cccc2[nH]c3c(N4CCN(Cc5ccc6c(c5)OCO6)CC4)ncnc3c12 | inactive |
| CCn1c(O)c(N=NC(=O)CNC(=O)/C=C/c2ccco2)c2ccccc21 | inactive |
| COc1ccc2[nH]cc(C(=O)CCl)c2c1 | inactive |
| Cn1ncc(N=Cc2ccccc2O)c1C(=O)N1CCOCC1 | inactive |
| Cc1nc(-c2ccc(C(=O)N3CCOCC3)cc2)cs1 | inactive |
| O=C(Cc1ccc(F)cc1)NC1CCCC1 | inactive |
| Cc1ccc(C)c(OCc2ccc(C(=O)NN)o2)c1 | inactive |
| O=C(NC1CCCCC1)c1ccc(S(=O)(=O)NCc2cccnc2)cc1 | inactive |
| CCOc1ccc(NC(=S)Nc2cc(C)[nH]n2)cc1 | inactive |
| CCOc1ccc(OCCSc2nc3ccccc3[nH]2)cc1 | inactive |
| O=S(=O)(Nc1ncccn1)c1ccc(NC(=S)Nc2cccc(Cl)c2)cc1 | inactive |
| Cc1cc(NS(=O)(=O)c2ccc(NC(=S)NC(=O)c3cccnc3)cc2)no1 | inactive |
| Cc1ccc(NC(=O)OCc2cccs2)cc1 | inactive |
| CC1CCCC(NC(=O)COC(=O)Cc2c[nH]c3ccccc23)C1C (stereo not drawn) | inactive |
| Cc1ccc(-c2c(C)n([O-])c3c([n+]2=O)CCCC3)o1 | inactive |
| COc1ccccc1OCc1nnc(SCC(=O)NCc2ccco2)n1Cc1ccco1 | inactive |
